Data on five compounds can be found in PubChem BioAssay (EPA / NIEHS).

As a reminder, the AC50 is the concentration giving half of the maximal activity seen.

Molecules are shown by their SMILES. Records with an inconclusive call do not appear. The source made the active and inactive calls. Rule for the calls, unless noted: active = hit-call score of the fitted dose curve at least 0.9, where 1 is the maximum; inactive = score below 0.9.

In test [1] the target is Retinoic acid receptor RXR-alpha (Homo sapiens) (UniProt P19793). The experiment in a line: OT_NURR1_NURR1RXRa_0480: Odyssey Thera (OT) 8-hour HEK293T Protein Complementation Assay for Nurr1/retinoid X receptor (RXR) (AID 2283385; active = hit-call score of the fitted dose curve at least 0.9, where 1 is the maximum). The method, boiled down: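 HEK293T cells expressing Nurr1 and RXRα fused to reporter fragments were dosed with compound for 8 hours. Complex formation was read as fluorescence intensity and analysed as gain of signal against DMSO as baseline.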
Retinoic acid receptor RXR-alpha (Homo sapiens), sequence (P19793 whole entry, looked up, the tested form may be a part): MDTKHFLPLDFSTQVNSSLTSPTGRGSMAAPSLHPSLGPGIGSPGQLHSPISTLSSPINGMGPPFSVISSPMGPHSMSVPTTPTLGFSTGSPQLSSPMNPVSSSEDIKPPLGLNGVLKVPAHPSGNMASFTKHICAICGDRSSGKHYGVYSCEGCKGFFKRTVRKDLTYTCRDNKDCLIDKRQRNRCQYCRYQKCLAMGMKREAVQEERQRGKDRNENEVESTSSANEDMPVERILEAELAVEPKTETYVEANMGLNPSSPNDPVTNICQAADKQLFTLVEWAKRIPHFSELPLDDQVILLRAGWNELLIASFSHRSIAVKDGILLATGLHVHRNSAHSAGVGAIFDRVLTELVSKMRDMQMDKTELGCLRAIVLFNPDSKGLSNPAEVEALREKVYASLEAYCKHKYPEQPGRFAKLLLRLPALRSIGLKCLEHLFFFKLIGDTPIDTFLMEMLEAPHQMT

Test [2] has as its target Peroxisome proliferator-activated receptor gamma (Homo sapiens) (UniProt P37231). Kind of test: OT_PPARg_PPARgSRC1_1440: Odyssey Thera (OT) 24-hour Protein-Complementation Assay for Peroxisome Proliferator-activated Receptor Gamma/ SRC-1 Co-activator (AID 2283388; active = hit-call score of the fitted dose curve at least 0.9, where 1 is the maximum). Summed up: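 HEK293T transiently transfected with PPARg/SRC-1 split-Venus YFP fusions 48 h before dosing, then treated 24 h at 37C. Fixed cells imaged; nuclear/cytoplasmic 488 nm fluorescence ratio, gain of signal versus DMSO.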

The nature of test [3]: CEETOX_H295R_11DCORT: CeeTox H295R High-throughput Steroidogenesis Assay for 11-Deoxycortisol (11DCORT) (AID 2283432).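 For AC50: 11-deoxycortisol secreted into the medium measured by LC-MS/MS.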 Particulars: actives raise or lower the signal. Summed up:
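H295R cells prestimulated 48 h with 10 uM forskolin, then exposed 48 h to chemical in 0.1% DMSO. 11-Deoxycortisol in medium quantified by HPLC-MS/MS after MTBE extraction; bidirectional fit versus DMSO. MTT viability read in same wells.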

Test [4] in a line: CEETOX_H295R_OHPREG: CeeTox H295R High-throughput Steroidogenesis Assay for OH-Pregnenolone (OHPREG) (AID 2283434). The following applies: actives raise or lower the signal. The method, boiled down:
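Hormone levels in spent medium were measured by tandem mass spectrometry following liquid-liquid extraction. Cells (H295R) had been forskolin-stimulated (10 uM, 48 h) before a 48 h chemical exposure at 0.1% DMSO, with activity fitted in both directions against DMSO.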

A short description of test [5]: CEETOX_H295R_OHPROG: CeeTox H295R High-throughput Steroidogenesis Assay for OH-Progesterone (OHPROG) (AID 2283435). The following applies: actives raise or lower the signal. The method, boiled down:
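H295R human adrenal cells were prestimulated 48 h with 10 uM forskolin, then exposed 48 h to test chemical (0.1% DMSO final). 17alpha-hydroxyprogesterone in medium was measured by HPLC-MS/MS after MTBE extraction; bidirectional fitting vs DMSO.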

Test [6] is described as follows: CEETOX_H295R_CORTIC: CeeTox H295R High-throughput Steroidogenesis Assay for Corticosterone (CORTIC) (AID 2283437).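 Note: corticosterone secreted into medium quantified by mass spectrometry.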 The following applies: actives raise or lower the signal. Summed up:
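Corticosterone secreted into medium is measured by reverse-phase HPLC with tandem MS following liquid-liquid extraction. Cells are forskolin-stimulated (10 uM, 48 h) before 48 h test exposure; activity fitted in both directions against DMSO.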

The nature of test [7]: CEETOX_H295R_CORTISOL: CeeTox H295R High-throughput Steroidogenesis Assay for Cortisol (AID 2283438).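 Note: cortisol secreted into medium quantified by LC-MS/MS.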 Particulars: actives raise or lower the signal. The method, boiled down:
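H295R human adrenal cells were prestimulated 48 h with 10 uM forskolin, then exposed 48 h to test chemical (0.1% DMSO final). Medium cortisol was quantified by HPLC-MS/MS after MTBE extraction; bidirectional fitting relative to DMSO baseline.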

Test [8] in a line: CEETOX_H295R_DOC: CeeTox H295R High-throughput Steroidogenesis Assay for DOC (AID 2283439). Particulars: actives raise or lower the signal. The method, boiled down: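 H295R adrenal cells prestimulated 48 h with 10 uM forskolin, then exposed 48 h to test chemical (0.1% DMSO final). Medium 11-deoxycorticosterone extracted with MTBE, quantified by HPLC-MS/MS; bidirectional fit versus DMSO baseline; MTT viability in same wells.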

Test [9] is described as follows: CEETOX_H295R_PROG: CeeTox H295R High-throughput Steroidogenesis Assay for Progesterone (PROG) (AID 2283442).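 For AC50: human H295R adrenal cells primed with 10 µM forskolin before dosing.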 The following applies: actives raise or lower the signal. Summed up: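 H295R adrenal cells prestimulated 48 h with 10 uM forskolin, then exposed 48 h to test chemical in 0.1% DMSO. Progesterone in medium quantified by HPLC-MS/MS after MTBE extraction; viability checked by MTT in same wells.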

Read-out in test [10]: Fatty acid synthase (Homo sapiens) (UniProt P49327)
The experiment in a line: LTEA_HepaRG_FASN: Life Technologies and Expression Analysis (LTEA) Assay for Fatty Acid Synthase (FASN) using HepaRG (AID 2283448). Particulars: mRNA level, 48 h; actives raise or lower the signal. Summed up:
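Differentiated human HepaRG cells were exposed for 48 h in serum-free induction medium to eight half-log concentrations up to 100 uM in 0.5% DMSO, in duplicate. FASN mRNA was quantified by TaqMan qRT-PCR, normalized to ACTB/GAPDH/POLR2A, and fitted bidirectionally against DMSO.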

Read-out in test [11]: Cyclin D2 (CCND2), CCND2 (gene 894)
The experiment in a line: LTEA_HepaRG_CCND2: Life Technologies and Expression Analysis (LTEA) Assay for Cyclin D2 (CCND2) using HepaRG (AID 2283449). Particulars: mRNA level, 48 h; actives raise or lower the signal. The method, boiled down: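 Read-out is CCND2 mRNA level measured by qRT-PCR in human HepaRG liver cells and normalised to three housekeeping genes. Chemicals were applied for 48 h at up to 100 uM, with gain or loss fitted relative to 0.5% DMSO.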

Read-out in test [12]: Cyclin Dependent Kinase Inhibitor 1A (CDKN1A), CDKN1A (gene 1026)
Kind of test: LTEA_HepaRG_CDKN1A: Life Technologies and Expression Analysis (LTEA) Assay for Cyclin Dependent Kinase Inhibitor 1A (CDKN1A) using HepaRG (AID 2283450). The following applies: mRNA level, 48 h; actives raise or lower the signal. The method, boiled down: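 Differentiated HepaRG cells in serum-free induction medium, exposed 48 h in duplicate to eight half-log concentrations up to 100 uM in 0.5% DMSO. mRNA measured by TaqMan qRT-PCR, normalized to ACTB, GAPDH, POLR2A; bidirectional fit versus DMSO.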

Read-out in test [13]: Cyclin D1 (CCND1), CCND1 (gene 595)
The experiment in a line: LTEA_HepaRG_CCND1: Life Technologies and Expression Analysis (LTEA) Assay for Cyclin D1 (CCND1) using HepaRG (AID 2283451).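 For AC50: TaqMan qRT-PCR transcript level normalised to ACTB GAPDH and POLR2A housekeeping genes.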 Particulars: mRNA level, 48 h; actives raise or lower the signal. Summed up: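 Differentiated HepaRG cells exposed 48 h in serum-free induction medium to eight half-log concentrations from 100 uM top, 0.5% DMSO, duplicates. CCND1 mRNA measured by Fluidigm TaqMan qRT-PCR, normalised to ACTB, GAPDH, POLR2A; bidirectional fit.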

Read-out in test [14]: catalase (CAT), CAT (gene 847)
The experiment in a line: LTEA_HepaRG_CAT: Life Technologies and Expression Analysis (LTEA) Assay for catalase (CAT) using HepaRG (AID 2283452). The following applies: mRNA level, 48 h; actives raise or lower the signal. The method, boiled down:
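Expression of CAT was quantified by TaqMan qRT-PCR with ACTB/GAPDH/POLR2A normalization after 48 h chemical exposure of HepaRG. Eight-point half-log series, top 100 uM, in 0.5% DMSO; gain or loss fitted against vehicle.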

Test [15] has as its target Peroxisome proliferator-activated receptor gamma (Homo sapiens) (UniProt P37231). The experiment in a line: OT_PPARg_PPARgSRC1_0480: Odyssey Thera (OT) 8-hour Protein-Complementation Assay for Peroxisome Proliferator-activated Receptor Gamma / SRC-1 Co-activator (AID 2283387; active = hit-call score of the fitted dose curve at least 0.9, where 1 is the maximum). Summed up:
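HEK293T transiently transfected with PPARg and SRC-1 fused to Venus YFP fragments, compounds 8 h at 37C. Fixed, Draq5-stained cells imaged; nuclear/cytoplasmic 488 nm fluorescence ratio over at least 350 cells per image; gain fitted versus DMSO.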

Read-out in test [16]: Tumor necrosis factor receptor superfamily member 6 (Homo sapiens) (UniProt P25445)
Kind of test: LTEA_HepaRG_FAS: Life Technologies and Expression Analysis (LTEA) Assay for Fas cell surface death receptor (FAS) using HepaRG (AID 2283447). The following applies: mRNA level, 48 h; actives raise or lower the signal. The method, boiled down: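 FAS transcript level was measured by TaqMan qRT-PCR against three housekeeping genes after 48 h chemical exposure. Cells were HepaRG, 0.5% DMSO vehicle, with a top concentration of 100 uM and half-log dilutions over eight points, in duplicate.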

A short description of test [17]: CEETOX_H295R_ANDR: CeeTox H295R High-throughput Steroidogenesis Assay for Androstenedione (ANDR) (AID 2283436). The following applies: actives raise or lower the signal. Summed up: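 Read-out is androstenedione secreted into medium, measured by tandem mass spectrometry after liquid-liquid extraction. Cells were H295R, dosed for 48 h per modified OECD 456; activity fitted in both directions relative to DMSO.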

A short description of test [18]: CEETOX_H295R_ESTRADIOL: CeeTox H295R High-throughput Steroidogenesis Assay for Estradiol (AID 2283440).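 Note: estradiol secreted into medium quantified by LC-MS/MS after dansyl derivatisation.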 The following applies: actives raise or lower the signal. The method, boiled down:
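H295R cells pre-stimulated 48 h with 10 uM forskolin, then exposed 48 h to chemical in 0.1% DMSO. Medium estradiol quantified by MTBE extraction, dansyl derivatisation and HPLC-MS/MS; bidirectional fit versus DMSO; MTT viability required >/=70%.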

Test [19] can be described thus: CEETOX_H295R_ESTRONE: CeeTox H295R High-throughput Steroidogenesis Assay for Estrone (AID 2283441).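 Note: estrone secreted into medium measured by LC-MS/MS after dansyl derivatization.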 Particulars: actives raise or lower the signal. Summed up:
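H295R cells; 48 h forskolin (10 uM) prestimulation; 48 h compound exposure, 0.1% DMSO final. Medium estrone: MTBE extraction, dansyl derivatization, HPLC-MS/MS. Bidirectional fit vs DMSO.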

Fatty acid synthase (Homo sapiens), sequence (P49327 whole entry, looked up): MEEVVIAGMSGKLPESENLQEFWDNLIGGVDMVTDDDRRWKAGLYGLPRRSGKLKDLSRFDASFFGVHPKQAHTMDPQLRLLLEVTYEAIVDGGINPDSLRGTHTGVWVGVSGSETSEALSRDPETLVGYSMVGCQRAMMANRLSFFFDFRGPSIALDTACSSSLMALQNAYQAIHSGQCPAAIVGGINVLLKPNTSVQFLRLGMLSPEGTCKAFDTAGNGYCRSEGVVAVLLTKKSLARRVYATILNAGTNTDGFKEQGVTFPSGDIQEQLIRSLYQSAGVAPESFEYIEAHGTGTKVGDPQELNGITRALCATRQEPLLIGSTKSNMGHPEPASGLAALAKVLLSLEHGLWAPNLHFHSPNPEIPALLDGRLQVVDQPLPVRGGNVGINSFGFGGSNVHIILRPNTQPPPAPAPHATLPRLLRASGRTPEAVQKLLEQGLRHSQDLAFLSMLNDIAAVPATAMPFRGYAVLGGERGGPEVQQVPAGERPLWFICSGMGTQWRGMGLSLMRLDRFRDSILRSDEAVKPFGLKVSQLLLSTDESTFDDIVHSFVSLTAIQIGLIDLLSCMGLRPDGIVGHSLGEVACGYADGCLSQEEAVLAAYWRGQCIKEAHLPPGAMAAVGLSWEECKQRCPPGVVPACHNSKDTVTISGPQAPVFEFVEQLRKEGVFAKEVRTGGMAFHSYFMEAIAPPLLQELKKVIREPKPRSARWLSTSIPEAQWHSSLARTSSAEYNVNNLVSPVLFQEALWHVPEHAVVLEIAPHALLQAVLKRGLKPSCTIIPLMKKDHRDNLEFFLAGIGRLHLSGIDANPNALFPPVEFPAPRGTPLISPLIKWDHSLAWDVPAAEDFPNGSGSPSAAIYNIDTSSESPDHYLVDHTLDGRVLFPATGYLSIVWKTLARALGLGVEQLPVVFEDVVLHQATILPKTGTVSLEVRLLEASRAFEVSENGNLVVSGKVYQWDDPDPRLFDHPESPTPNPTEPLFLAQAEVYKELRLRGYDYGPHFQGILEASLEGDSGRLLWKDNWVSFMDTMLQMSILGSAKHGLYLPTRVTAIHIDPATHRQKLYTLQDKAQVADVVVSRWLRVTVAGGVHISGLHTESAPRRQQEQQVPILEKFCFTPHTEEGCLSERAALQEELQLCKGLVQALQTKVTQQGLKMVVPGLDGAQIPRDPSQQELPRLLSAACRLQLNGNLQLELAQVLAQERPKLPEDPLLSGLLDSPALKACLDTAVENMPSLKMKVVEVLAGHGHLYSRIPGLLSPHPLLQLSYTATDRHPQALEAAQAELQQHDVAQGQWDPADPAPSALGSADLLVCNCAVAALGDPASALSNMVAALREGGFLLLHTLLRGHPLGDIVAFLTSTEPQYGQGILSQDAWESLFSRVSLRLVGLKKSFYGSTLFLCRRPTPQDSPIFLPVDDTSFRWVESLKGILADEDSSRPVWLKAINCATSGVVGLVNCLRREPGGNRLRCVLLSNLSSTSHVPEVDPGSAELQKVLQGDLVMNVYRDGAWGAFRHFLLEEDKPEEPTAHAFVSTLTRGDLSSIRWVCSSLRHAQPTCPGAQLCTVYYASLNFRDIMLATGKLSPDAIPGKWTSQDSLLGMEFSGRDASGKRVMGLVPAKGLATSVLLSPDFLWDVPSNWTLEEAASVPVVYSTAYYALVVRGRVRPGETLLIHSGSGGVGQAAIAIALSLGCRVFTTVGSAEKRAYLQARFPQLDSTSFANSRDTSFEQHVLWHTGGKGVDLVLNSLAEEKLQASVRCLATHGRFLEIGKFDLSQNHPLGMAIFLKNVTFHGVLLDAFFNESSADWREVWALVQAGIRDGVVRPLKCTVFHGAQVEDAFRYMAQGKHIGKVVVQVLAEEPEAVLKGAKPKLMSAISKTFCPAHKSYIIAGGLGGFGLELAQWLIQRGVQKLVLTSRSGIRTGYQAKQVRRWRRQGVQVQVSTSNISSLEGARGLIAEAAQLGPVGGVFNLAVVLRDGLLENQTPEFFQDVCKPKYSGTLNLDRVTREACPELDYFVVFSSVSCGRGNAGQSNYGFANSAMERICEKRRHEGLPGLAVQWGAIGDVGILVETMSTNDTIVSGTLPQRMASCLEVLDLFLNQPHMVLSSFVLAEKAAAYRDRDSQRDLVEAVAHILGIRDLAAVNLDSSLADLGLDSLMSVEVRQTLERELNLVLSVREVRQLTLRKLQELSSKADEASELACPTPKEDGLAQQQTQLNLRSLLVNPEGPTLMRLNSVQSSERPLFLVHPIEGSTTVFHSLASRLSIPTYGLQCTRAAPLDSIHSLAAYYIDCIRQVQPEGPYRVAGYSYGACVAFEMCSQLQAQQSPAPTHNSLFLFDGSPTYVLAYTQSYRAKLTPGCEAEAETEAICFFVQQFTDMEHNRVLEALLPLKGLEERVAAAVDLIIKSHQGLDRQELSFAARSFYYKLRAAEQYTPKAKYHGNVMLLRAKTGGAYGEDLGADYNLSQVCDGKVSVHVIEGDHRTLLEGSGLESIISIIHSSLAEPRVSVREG
Peroxisome proliferator-activated receptor gamma (Homo sapiens), sequence (P37231 whole entry, looked up, the tested form may be a part): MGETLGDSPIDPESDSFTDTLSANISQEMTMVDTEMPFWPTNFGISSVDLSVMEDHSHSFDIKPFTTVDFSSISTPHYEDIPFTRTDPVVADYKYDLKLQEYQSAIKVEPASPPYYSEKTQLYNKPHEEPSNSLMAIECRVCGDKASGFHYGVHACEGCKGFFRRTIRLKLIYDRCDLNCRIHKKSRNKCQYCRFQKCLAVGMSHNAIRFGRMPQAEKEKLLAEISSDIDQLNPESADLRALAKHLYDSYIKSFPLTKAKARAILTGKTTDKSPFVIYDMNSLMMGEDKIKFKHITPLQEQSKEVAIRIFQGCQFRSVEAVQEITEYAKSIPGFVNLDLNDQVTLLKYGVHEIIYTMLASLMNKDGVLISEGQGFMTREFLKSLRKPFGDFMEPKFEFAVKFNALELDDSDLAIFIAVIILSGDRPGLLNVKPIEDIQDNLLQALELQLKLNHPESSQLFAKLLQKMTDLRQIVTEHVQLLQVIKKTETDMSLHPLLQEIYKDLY

In the case of `COP(=S)(OC)SCN1C(=O)c2ccccc2C1=O`, the call in test [1], in test [2], in test [3], in test [4], in test [5] and in test [6] was inactive. The result in test [7], in test [8], in test [9], in test [10], in [11] and in [12] was inactive. The call in [13] and in test [14] was inactive.
`O=C(N[C@H](c1ccccc1)[C@@H]1CN2CCC1CC2)c1c(Cl)ccc(C(F)(F)F)c1Cl`: the compound was classed as inactive in test [15], in test [2], in [16], in [11] and in test [12]. Also, the results for the AC50 in [10], in [13] and in test [14] were 76.8 µM (active), 74.2 µM (active) and 68.5 µM (active), respectively.
For `O=C(Nc1ccccc1)c1ccccc1I`, the compound was called inactive in test [1], in test [15], in test [2], in [17], in [6] and in [7]. Further, the result in [18], in test [19], in [16], in test [11], in test [12] and in [14] was inactive. Moreover, the AC50 was 27.8 µM (active) in test [3]; 32.3 µM (active) in test [4]; 40.9 µM (active) in [5]; 25.7 µM (active) in [8]; 7.28 µM (active) in test [9]; 13.2 µM (active) in test [10]. The AC50 in [13] is 22 µM (active).
In the case of `N#CC(Br)Br`, the outcome in [15], in test [2], in test [10], in test [11], in test [12] and in test [13] was inactive. Further, in test [14], the outcome was inactive.
Take `CC(C)N(Cc1ccccc1)C(=O)C(C)(C)C`: the compound was called inactive in [1], in [2], in [4], in test [5], in test [17] and in test [9]. The compound was called inactive in test [10], in test [11], in test [12], in test [13] and in test [14].
